Assay outcomes: PubChem BioAssay, National Center for Advancing Translational Sciences (NCATS)
Rows were chosen to be rich in hits. Some 20% of all compounds tested hit in one or more screens of this group.
HCMV antiviral = human cytomegalovirus inhibition | 4.5% of 410,000 active | HFF cells, HCMV-luciferase reporter, 72 h; hits give low values | activity change, negative = inhibition, % at 57.5 µM; in the data active = activity change below about -60%; inconclusive = no clear call, values can overlap the other calls; inactive = above about -39%
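Steps: HFFs plated, 16 h 37C; compounds added; HCMV-luciferase added to MOI 1 PFU/cell; 72 h 37C; OneGlo reagent, 5 min room temperature; luminescence read, normalized to controls.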
CHX counter = counter-screen hit for Shiga toxin inhibitors, cycloheximide; cell reporter, cycloheximide protein synthesis inhibition counterscreen; max response, %; 12% of 300,000 active; in the data active = max response mostly above about 13%, no sharp cut-off; inactive = mostly below about 14%; also: read at 38.3 µM for the half of the compounds with a filed dose
Shiga inhibitor = Shiga toxin inhibition; inhibition, % at 38.7 µM; 9.2% of 290,000 active; Vero cells, Shiga toxin protein synthesis inhibition reporter; in the data active = inhibition mostly above about 28%, no sharp cut-off; inactive = mostly below about 43%
Pf growth 96h = P. falciparum growth inhibition at 96 hours; P. falciparum luciferase reporter growth, 96 h; Potency, µM (top dose mostly 28.7 µM), most hits filed as inhibitors; 6.9% of 320,000 active; AID 504834
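Two-generation exposure (96 h) targets delayed-death phenotype. Reporter parasites carrying integrated firefly luciferase, in red cells at 2% hematocrit and 0.05% parasitemia final, kept at 37 C, 5% CO2; luminescence loss indicates inhibition.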
Pf growth 48h = P. falciparum growth inhibition at 48 hours (one generation) | AID 504832 | 5.9% of 310,000 active | Potency, µM (series often up to 28.7 µM), most hits filed as inhibitors | P. falciparum luciferase growth in erythrocytes, 48 h
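In quantitative HTS format, infected erythrocytes bearing luciferase-reporter parasites were treated for a single generation at 37 C. Luminescence after adding detection reagent served as the growth measure.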
Hits are given with their value; – = inactive; ? = inconclusive; · = not tested or not shown; [ ] = remark or other dose. Unless noted, calls follow the shape of the dose curve; as a rule, active = well fitted inhibition curve with a large enough effect; inconclusive = small, poorly fitted or top-dose-only effect, or another doubt; inactive = no such curve, though single readings can be large or run the other way.

SMILES	HCMV antiviral	CHX counter	Shiga inhibitor	Pf growth 96h	Pf growth 48h
CCN(CC)c1ccc(/C=C/c2ccc3ccc(OC)cc3[n+]2CC)cc1	-96.9	–	–	–	1.85µM
CN1C(=O)N(CC(=O)N2CCN(S(=O)(=O)/C=C/c3ccccc3)CC2)C(=O)C12CCCCC2	–	·	·	–	?
COc1cccc(CNC(=O)c2ccc(Cl)c(NC3=NC4CS(=O)(=O)CC4S3)c2)c1 (stereo not given)	–	–	–	2.62µM	–
O=C(CC1CC2CCC1C2)N1CCN(S(=O)(=O)c2ccccc2C(F)(F)F)CC1 (stereo not given)	–	·	·	?	12µM
COc1ccc(N(C)C(=O)NCc2noc3ccc(C)cc23)c(OC)c1	-81.6	·	·	·	·
CCOc1cc(/C=N/NC(=O)c2ccccn2)ccc1OC(=O)c1cccs1	–	28	43	9.3µM	–
Cc1nc2cc(-c3ccccc3)nn2c(C)c1CCC(=O)NC(C)c1ccc2c(c1)OCCO2 (stereo not given)	–	–	–	–	?
O=C(CCCc1ccccc1)Nc1cccnc1Cl	–	–	–	–	–
CCCCC(=O)Nc1nnc(C2=COCCO2)o1	–	–	–	–[1.15 µM]	–[1.15 µM]
Cc1nnc(SCC(=O)NC2CCCCC2)s1	?	–	–	–	–
Cc1ccc(C(=O)COC(=O)c2ccncc2)cc1[N+](=O)[O-]	–	–	–	9.3µM	–
C#CC[N+](C)(C)CCCCCCCC	-77	–	–	?	3.7µM
C=CCNC(=O)c1c[nH]c2ccc(S(=O)(=O)N(C)c3ccc(OCC)cc3)cc2c1=O	-67	–	–	–	?
Cc1c(C(=O)Nc2cccc(C(F)(F)F)c2)oc2ccc(S(=O)(=O)N(C)C3CCCCC3)cc12	–	·	·	·	·
Cc1ccc(-c2cc(C(F)F)n3ncc(C(=O)NN4CCCCC4)c3n2)cc1	–	–	–	–	?
N#Cc1ccccc1NC(=O)c1ccc(-c2ccccc2Cl)o1	–	30.3	123.1	·	–
COc1cc(C(=O)Oc2ccc3ccc(O)cc3c2)cc(OC)c1OC	–	21	–	–	–
COc1ccc(C(=O)C(CCCCC(CN(C)C)C(=O)c2ccc(OC)cc2)CN(C)C)cc1 (stereo not given)	?	–	–	9.3µM	10µM
COCCNC(=O)C(c1ccc(C)cc1)N(C(=O)C(=O)NC1CCCC1)c1ccc2c(c1)OCCO2 (stereo not given)	–	–	–	–	–
O=c1c(-c2ccccc2)coc2c(CN3CCCCC3)c(O)ccc12	–	–	–	?	?
c1ccc(CN2CCN(C3=Nc4cccc5cccc3c45)CC2)cc1	–	18	–	·	?
COc1ccc(-c2cc(C(=O)c3c(N)n(C)c(=O)n(C)c3=O)c3ccccc3n2)cc1	–	18.3	–	–	?
CC(=O)Nc1ccc(S(=O)(=O)NCCc2csc(-c3cccnc3)n2)cc1	?	–	–	8.28µM	–
O=C(Cc1ccc(NC(=O)C2CCN(C(=O)C3CCCC3)CC2)cc1)Nc1ccc(C(=O)N2CCOCC2)cc1	–	·	·	·	·
Cc1ccc(CCNC(=O)c2cc3c(s2)-c2c(C)cccc2OC3)cc1	-86	·	·	·	·
SMILES	HCMV antiviral	CHX counter	Shiga inhibitor	Pf growth 96h	Pf growth 48h
COc1cccc(C2=NOC(C(=O)Nc3cccnc3Cl)C2)c1 (stereo not given)	–	–	–	?	–
COc1nc(C)ccc1-c1noc(-c2ccco2)n1	–	39	81	·	–
CC(C)(C)c1ccc(C(=O)Nc2ccc(Oc3cccnc3)nc2)cc1	-66	–	–	?	?
CCOC1=NN(c2ccc(Cl)cc2)C(=O)/C1=C\N(C)C	–	–	–	–	–
C=CCNc1nc(-c2ccc(O)c(C(N)=O)c2)cs1	–	22	–	–	–
CC(C)(C)C1CCC(CN2C(Nc3ccccc3)=NC[C@@H]2Cc2ccccc2)CC1 (stereo not given in full)	-76	·	·	·	·
O=C(COc1ccc(Cl)cc1Cl)NC(=S)Nc1ccccc1C(=O)O	·	23	35	–	–
COc1cc(C)nc(N2CCC(C(=O)NCC3CCCO3)CC2)n1 (stereo not given)	–	·	·	?	–
COc1ccc(OCC2c3cc(OC)c(OC)cc3CCN2C(=O)c2c(F)cccc2F)cc1 (stereo not given)	–	·	·	·	·
O=C(COc1ccccc1)N1CCCCCCC1	–	–	–	–	–
CC(C)(C)C(=O)NC(=S)Nc1cc(C(F)(F)F)ccc1N1CCOCC1	–	–	–	?	·
Cc1ccc(OCCC(=O)OCC(=O)Nc2ccc(F)cc2)cc1	–	·	·	–	–
NC(=O)C(F)(F)C12OC3C4C5CC(C6C5C3C61)C42 (stereo not given)	–	–	–	–	–
CC(C)(C)c1ccc(/C=N/N2CCN(c3ccccn3)CC2)cc1	–	–	–	–	?
Clc1ccc(-c2cn3nc4c(nc3n2)CCCC4)cc1	?	37.1	87.7	·	–
CC(C)NC(=O)c1ccc(-c2ccc(Cl)c(C(F)(F)F)c2)o1	–	–	–	3.29µM	·
COc1ccccc1CNC(=O)COC(=O)CCN=C1NS(=O)(=O)c2ccccc21	–	·	·	–	–
Cc1cccc(OCC(=O)NCc2cc(C)nc3ccccc23)c1	?	–	–	9.3µM	–
COc1cc(CN2CCN(C(c3ccccc3)c3ccccc3)CC2)cc(OC)c1OC	–	–	–	4.7µM	?
COc1ccc(O[C@H]2C=C[C@@H](c3ccccc3)O[C@@H]2COC(=O)CC/C(C)=N/O[C@@H](C)c2cc(-c3c(C)cc(C)cc3C)no2)cc1	·	–	–	2.94µM	?
Cc1ccc(NC(=O)COc2ccc(Br)cc2CO)cc1S(=O)(=O)N1CCOCC1	–	·	·	·	·
CCOCC(=O)Nc1ccc([N+](=O)[O-])cc1C	–	–	–	–	–
CC(C)(C)/C(O)=C(/C#N)c1nc2ccccc2[nH]1	–	–	–	–	·
O=C(CSc1ccc(-c2ccco2)nn1)N1CCCCCC1	–	–	51	–	–
Fc1ccc(CSc2nsc(SCc3ccc(F)cc3)n2)cc1	–	–	–	·	–
C/C(CC1CC2=C(CC1(C)C)C(C)(C)CCC2)=N\NC(N)=S (stereo not given)	-65.0	–	–	1.04µM	·
Cc1ccc(NC(=O)CN2C(=O)CC(c3ccc(F)cc3)=Nc3ccccc32)cc1F	-81.4	·	·	·	·
CCOC(=O)C(NCc1ccccc1OC)(NC(=O)c1ccccc1)C(F)(F)F (stereo not given)	–	–	–	–	?
Cc1nc(-c2ccncc2)nc(NCCNc2ncccc2C(F)(F)F)c1Cl	–	–	–	?	10.4µM
COc1cc(C(=O)NNC(=O)c2cc(S(=O)(=O)N(C)C)ccc2N2CCCC2)cc(OC)c1OC	–	·	·	?	?
